Data on nine molecules can be found in PubChem BioAssay (NCI).

The panel holds about 83,000 compounds, 20% with a hit somewhere; the sample as a whole holds those more often.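 Method: cells in 96-well plates; compound added at one concentration; 48 h incubation; percent growth measured; values under 10 scored active.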 Unmarked numbers belong to inactive results. Activity calls are given as the source filed them.

Some test systems named below: SR leukemia; RPMI-8226 leukemia; OVCAR-8 ovarian; OVCAR-5 ovarian; OVCAR-4 ovarian; SK-OV-3 ovarian; IGROV1 ovarian; OVCAR-3 ovarian; HS 578T breast; NCI/ADR-RES ovarian; T-47D breast; BT-549 breast; MDA-MB-435 melanoma; SW-620 colon; MCF7 breast; HCT-116 colon; KM12 colon; HCC-2998 colon.
What all share (test): NCI-60 one-dose screen, 48 h (100 = growth as untreated, 0 = no growth, -100 = all killed)
Common to all, as to conditions: 10 µM unless noted

As to `CC(C)n1cnc2c(=S)nc[nH]c21`, the growth was 74.8% in the test with SR leukemia; 72.9% with RPMI-8226 leukemia; 109% in the test with OVCAR-8 ovarian; 121% in the test on OVCAR-5 ovarian; 124% in the test on OVCAR-4 ovarian; -99.9% (active) in the test with SK-OV-3 ovarian. Further, the growth is 114% with IGROV1 ovarian; 105% in the test on OVCAR-3 ovarian; 108% in the test on HS 578T breast; 133% in the test on NCI/ADR-RES ovarian; 101% with T-47D breast; 112% in the test with BT-549 breast. Also, the growth with MDA-MB-435 melanoma was 94.9%; in the test on SW-620 colon, 103%; with MCF7 breast, 106%; in the test with HCT-116 colon, 106%; in the test with KM12 colon, 102%.
As to `N#Cc1c(-c2ccccc2)cc(-c2ccccc2)n(CCCCCC(=O)Nc2ccccc2N)c1=O`, the growth in the test with SR leukemia is 18.5%; in the test with RPMI-8226 leukemia it was -19.2% (active); with OVCAR-8 ovarian, 58.8%; in the test on OVCAR-5 ovarian it was 66.4%; in the test with OVCAR-4 ovarian, 65.9%; in the test on SK-OV-3 ovarian it was 90.4%. In addition, the growth in the test with IGROV1 ovarian is 45.9%; with OVCAR-3 ovarian it was 59.2%; in the test on HS 578T breast, 76.2%; with NCI/ADR-RES ovarian, 49%; in the test with T-47D breast, 48.3%; with BT-549 breast it was 49.5%. The growth in the test on MDA-MB-435 melanoma was 92.1%; in the test on SW-620 colon it was 86.2%; in the test on MCF7 breast, 68.4%; with HCT-116 colon, 58.1%; with HCC-2998 colon, 80.5%; in the test with KM12 colon it was 55.3%.
Regarding `CCNc1cc(-c2cccc(OC(F)(F)F)c2)nc2ccc(N3CCCC3)cc12`, the growth was 6.47% (active) in the test with SR leukemia; -2.09% (active) in the test with RPMI-8226 leukemia; 5.54% (active) with OVCAR-8 ovarian; 27.9% with OVCAR-5 ovarian; 14.5% with OVCAR-4 ovarian; 17.7% in the test with SK-OV-3 ovarian. Also, the growth in the test with IGROV1 ovarian is 27.1%; in the test with OVCAR-3 ovarian it was -18% (active); in the test with HS 578T breast it was 70.5%; in the test on NCI/ADR-RES ovarian it was 0.328% (active); in the test on T-47D breast it was -24.6% (active); with BT-549 breast, 75.2%. For the same molecule, the growth was 2.21% (active) with MDA-MB-435 melanoma; 4.43% (active) with SW-620 colon; 3.29% (active) in the test with MCF7 breast; -15.9% (active) in the test on HCT-116 colon; 4.19% (active) in the test with KM12 colon.
As for `Cn1cc(-c2csc(-c3c[nH]c4ccc(Br)cc34)n2)c2cnccc21`, the growth was -30.9% (active) with SR leukemia; -40.3% (active) in the test on RPMI-8226 leukemia; -60.5% (active) in the test with OVCAR-8 ovarian; -95.7% (active) in the test with OVCAR-5 ovarian; -84.8% (active) with OVCAR-4 ovarian; -95.5% (active) in the test with SK-OV-3 ovarian. The growth was -77.8% (active) with IGROV1 ovarian; -91.9% (active) in the test on OVCAR-3 ovarian; -60.5% (active) in the test on HS 578T breast; -69.2% (active) in the test with NCI/ADR-RES ovarian; -51.5% (active) with T-47D breast; 7.16% (active) with BT-549 breast. In addition, the growth in the test with MDA-MB-435 melanoma was -92% (active); in the test on SW-620 colon, -82.6% (active); in the test with MCF7 breast, -68.6% (active); with HCT-116 colon, -90.9% (active); with KM12 colon it was -79.9% (active).
On to `C=CCn1c(SCC(=O)Nc2ccc(C(=O)/C=C/c3cc4cc(OC)ccc4nc3Cl)cc2)nnc1-c1ccc(Br)cc1`, for which the growth with SR leukemia is 58.4%; in the test on RPMI-8226 leukemia it was -19.8% (active); with OVCAR-8 ovarian, 79.8%; with OVCAR-5 ovarian it was 99.2%; in the test with OVCAR-4 ovarian, 84.8%; with SK-OV-3 ovarian it was 95.7%. Further, the growth in the test with IGROV1 ovarian is 78.4%; with OVCAR-3 ovarian, 97.4%; with HS 578T breast, 89.2%; with NCI/ADR-RES ovarian, 92.3%; in the test with T-47D breast, 77.7%; with BT-549 breast, 79.3%. For the same molecule, the growth is 91.1% with MDA-MB-435 melanoma; 92% with SW-620 colon; 29.6% in the test on MCF7 breast; -44% (active) in the test with HCT-116 colon; 84.7% in the test on KM12 colon.
Regarding `COC(=O)c1cc(-c2ccccc2)[nH]c1N/N=C/c1c(Cl)cccc1Cl`, the growth in the test with SR leukemia is -9.18% (active); in the test with RPMI-8226 leukemia it was -12.7% (active); in the test with OVCAR-8 ovarian it was 15.4%; in the test with OVCAR-5 ovarian, 21.9%; with OVCAR-4 ovarian it was 64.5%; in the test on SK-OV-3 ovarian, 24.4%. Moreover, the growth with IGROV1 ovarian was -44.5% (active); in the test on OVCAR-3 ovarian, -76.7% (active); in the test on HS 578T breast, -30.4% (active); with NCI/ADR-RES ovarian it was -16.2% (active); with T-47D breast it was 38.5%; in the test on BT-549 breast it was 24.1%. The growth in the test with MDA-MB-435 melanoma was -26.9% (active); in the test on SW-620 colon, 13.3%; in the test with MCF7 breast, -38.2% (active); with HCT-116 colon, -1.99% (active); in the test on KM12 colon, 10.2%.
As for `CN[C@]12CC3(C=CC(=O)C=C3)O[C@@]1(Cc1ccc(OC)cc1)N(C)C(=O)N2`, the growth in the test with SR leukemia was 8.34% (active); with RPMI-8226 leukemia, -3.85% (active); in the test with OVCAR-8 ovarian it was 15.6%; in the test on OVCAR-5 ovarian, 18.3%; in the test on OVCAR-4 ovarian it was 32.2%; with SK-OV-3 ovarian, 85.7%. Also, the growth in the test on IGROV1 ovarian was -28.4% (active); with OVCAR-3 ovarian, 11.2%; with HS 578T breast, 96.8%; in the test with NCI/ADR-RES ovarian, 55.6%; with T-47D breast, 16.6%; in the test on BT-549 breast, 41.5%. Moreover, the growth in the test on MDA-MB-435 melanoma is 1.71% (active); in the test on SW-620 colon, 11.1%; with MCF7 breast it was 23.3%; in the test on HCT-116 colon, -35.2% (active); in the test on HCC-2998 colon, 32.7%; with KM12 colon, 9.7% (active).
For the molecule `CCCNC(=O)Oc1ccc(/C(=C(/C)Cc2ccc(OC)cc2)c2ccc(OCCCN(C)C)cc2)cc1`, the growth in the test with SR leukemia was 8.47% (active); in the test with RPMI-8226 leukemia, 77.3%; in the test with OVCAR-8 ovarian it was 86.5%; with OVCAR-5 ovarian, 94%; in the test with OVCAR-4 ovarian, 85.2%; with SK-OV-3 ovarian it was 98.3%. Moreover, the growth in the test with IGROV1 ovarian is 91.1%; in the test with OVCAR-3 ovarian, 94.3%; in the test on HS 578T breast it was 72.3%; with NCI/ADR-RES ovarian it was 79.1%; with T-47D breast, 70.2%; in the test on BT-549 breast it was 91.6%. Further, the growth with MDA-MB-435 melanoma is 80.3%; with SW-620 colon, 97.1%; in the test on MCF7 breast, 36.3%; in the test with HCT-116 colon, 59.5%; in the test on HCC-2998 colon it was 77.7%; in the test on KM12 colon it was 84.1%.
With `O=C(CSc1nnc2n1S(=O)(=O)c1ccccc1N2c1ccccc1)Nc1nc2ccc(F)cc2s1`, the growth is 62.9% in the test with SR leukemia; 76.5% with RPMI-8226 leukemia; 84.9% in the test on OVCAR-8 ovarian; 94.7% in the test with OVCAR-5 ovarian; 99.5% in the test with OVCAR-4 ovarian; 108% in the test on SK-OV-3 ovarian. Further, the growth is 34.7% with IGROV1 ovarian; 106% in the test on OVCAR-3 ovarian; 101% in the test on HS 578T breast; 92.8% with NCI/ADR-RES ovarian; 98.4% in the test with T-47D breast; 97.1% in the test on BT-549 breast. Besides, the growth in the test with MDA-MB-435 melanoma is 101%; with SW-620 colon it was 109%; with MCF7 breast it was 93.5%; in the test on HCT-116 colon it was 93.5%; in the test on KM12 colon, 108%.
